Laboratory results taken from PubChem BioAssay (Tox21).
Values joined by “and” are separate entries in the source; they are usually repeats but may differ in a detail not shown here. Equal entries are not always repeated. Records with an inconclusive call do not appear. Where a call stands in place of a potency, no number is given. The source holds several records for some structures; these can differ, active in one and inactive in another. Active and inactive are the calls of the source. Calls come from the whole dose curve; as a rule, active = well fitted cell-killing curve with a large enough effect in the repeat runs; inconclusive = weak or mixed curves, or effect the other way; inactive = flat fitted curve, though single readings scatter.

Assay: qHTS RealTime-Glo MT Cell Viability Assay in HepG2 cells - 40 hour (AID 1224870); note: nearly all actives have a fitted effect of over 50% in size
Settings: RealTime-Glo luminescence; series mostly up to 76.8 µM
Excerpt: National Center for Advancing Translational Sciences [NCATS]
NIH Chemical Genomics Center [NCGC]
U.S. Environmental Protection Agency [EPA]
National Institutes of Environmental Health Sciences [NIEHS]
National Toxicology Program [NTP]
U.S. Food and Drug Administration [FDA]
Measure of cell viability is critical in the cell-base assay. Analysis of cell viability is necessary for the characterization of cell responses to cytotoxic drugs and environmental stress. A RealTime-Glo MT Cell Viability Assay to monitor cell viability in real time of continues cell culture during 40 hours of compound treatment was used to screen Tox21 10K library compounds in HepG2 cells. The RealTime-Glo MT Cell Viability Assay is a nonlytic, homogeneous, bioluminescent method to measure cell viability in real time using a simple, plate-based method. The assay involves adding NanoLuc luciferase and a cell-permeant prosubstrate to cells in culture. Viable cells reduce the proprietary prosubstrate to generate a substrate for NanoLuc luciferase. This substrate diffuses from cells into the surrounding culture medium, where it is rapidly used by the NanoLuc Enzyme to produce a luminescent signal. The signal correlates with the number of viable cells, making the assay well suited for cytotoxicity studies.
Tox21 Assay Protocol Summary:
The mixture of HepG2 cell suspension and reagents were dispensed at 600cells/6 ul/well in 1536-well tissue culture treated black solid bottom plates using a Multidrop dispenser. After the assay plates were incubated at a 37 C/5% CO2 incubator for 5 hours, 23 nL of compounds dissolved in DMSO, positive and negative controls was transferred to the assay plate by a pintool work station. The plates were incubated at 37 C for 40 hours. The luminescence intensity were measured at 0h, 8h, 16h, 24h, 32h and 40h time points using ViewLux plate reader during compound treatment.
Potency is the fitted concentration of half-maximal effect.

Structure (SMILES)	Potency
N#Cc1c(Cl)c(Cl)c(Cl)c(C#N)c1Cl	19.1 µM (active) and 3.47 µM (active)
N#CC(c1ccccc1)c1ccccc1	inactive
CN(C)P(=O)(N(C)C)N(C)C	inactive
CCCCOC(=O)COC(=O)c1ccccc1C(=O)OCCCC	inactive
CC(C)(c1ccccc1)c1ccc(O)cc1	inactive
c1ccc2c(c1)Nc1ccccc1S2	inactive
NN=C(N)N	inactive
CCOS(=O)(=O)OCC	inactive
CCC1(c2ccc(N)cc2)CCC(=O)NC1=O (stereo not given)	inactive
Clc1cccc(Cl)c1	inactive
CC(O)CN(CC(C)O)CC(C)O (stereo not given)	inactive
C[C@]12CC[C@H]3[C@@H](CCC4=CC(=O)CC[C@@H]43)[C@@H]1CC[C@@H]2O	inactive
CCN(CC)C(=O)C(C)Oc1cccc2ccccc12 (stereo not given)	inactive
N#CCCCCC#N	inactive
CC(C)COC(=O)c1ccccc1C(=O)OCC(C)C	inactive
O=[N+]([O-])/N=C1\NCCN1Cc1ccc(Cl)nc1	inactive
COc1ccc(C=O)cc1OC	inactive
C=CC(=O)OCC(CC)(COC(=O)C=C)COC(=O)C=C	35.6 µM (active) and 12.3 µM (active)
CC1(C)C(C(=O)OC(C#N)c2cccc(Oc3ccccc3)c2)C1(C)C (stereo not given)	inactive
O=C1C(Cl)=C(Cl)C(=O)c2ccccc21	34.8 µM (active) and 17.4 µM (active)

Structure (SMILES)	Potency
COc1ccc(CO)cc1	inactive
Oc1ccc(Cl)cc1Cl	inactive
O=S(=O)(O)C(F)(F)C(F)(F)C(F)(F)C(F)(F)C(F)(F)C(F)(F)C(F)(F)C(F)(F)F	inactive
CCOP(=S)(OCC)SCn1c(=O)oc2cc(Cl)ccc21	inactive
COP(=O)(NC(C)=O)SC (stereo not given)	inactive
CC(C)(c1ccc(OCC2CO2)cc1)c1ccc(OCC2CO2)cc1 (stereo not given)	inactive
ClCc1ccccn1	inactive
COC(=O)Nc1nc2ccccc2[nH]1	inactive
CN(C)c1nc(=O)n(C2CCCCC2)c(=O)n1C	inactive
CC(C)Nc1nc(Cl)nc(NC(C)C)n1	inactive
c1ccc(C2CO2)cc1 (stereo not given)	inactive
CC1=C(C(=O)Nc2ccccc2)SCCO1	inactive
CC1(C)Cc2cccc(O)c2O1	inactive
Clc1ccc(C(Cl)(Cl)Cl)cc1	inactive
Cl	inactive
O=P(OCCCl)(OCCCl)OCCCl	inactive
OC(c1ccc(Cl)cc1)(c1cncnc1)c1ccccc1Cl (stereo not given)	17.7 µM (active) and inactive
CCCCC(C#N)(Cn1cncn1)c1ccc(Cl)cc1 (stereo not given)	inactive
CN(C)c1ccccc1	inactive
C[C@]12CCC(=O)C=C1CC[C@@H]1[C@@H]2CC[C@@]2(C)[C@H]1CC[C@]2(C)O	inactive
